NFkB SMM: binders of human NF-kappa-B p105; P19838; Small molecule microarray, anti-His fluorescence binding; calls only; 1.3% of 17,000 active;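 active means spot fluorescence over background significantly raised, with a chance value under 7% in all four replicate spots of the compound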;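 further: probe protein is his-tagged human p50 processed subunit at 1 µg/ml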
STAT3 SMM: binders of human STAT3 | P40763 | Small molecule microarray, His-STAT3 binding, anti-His fluorescence | calls only | 0.2% of 17,000 active;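 active means compounds whose four printed spots each show fluorescence over background unusually high for their array block, chance value under 7%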
p53 mut binder: binders of human mutant p53; small molecule microarray binding, anti-GST fluorescence; calls only; 0.4% of 17,000 active; AID 624136;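 active means compounds whose four printed spots each glow above background more than chance allows, each with a p-value under 7%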
c-Myc SMM: c-Myc (human) binding | calls only | 1.5% of 17,000 active | small molecule microarray, His-c-Myc binding, anti-His fluorescence;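 active means spot fluorescence over background with P-value below 7% in all four replicate spots, showing protein binding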
Target sequence (P01106 whole entry, looked up): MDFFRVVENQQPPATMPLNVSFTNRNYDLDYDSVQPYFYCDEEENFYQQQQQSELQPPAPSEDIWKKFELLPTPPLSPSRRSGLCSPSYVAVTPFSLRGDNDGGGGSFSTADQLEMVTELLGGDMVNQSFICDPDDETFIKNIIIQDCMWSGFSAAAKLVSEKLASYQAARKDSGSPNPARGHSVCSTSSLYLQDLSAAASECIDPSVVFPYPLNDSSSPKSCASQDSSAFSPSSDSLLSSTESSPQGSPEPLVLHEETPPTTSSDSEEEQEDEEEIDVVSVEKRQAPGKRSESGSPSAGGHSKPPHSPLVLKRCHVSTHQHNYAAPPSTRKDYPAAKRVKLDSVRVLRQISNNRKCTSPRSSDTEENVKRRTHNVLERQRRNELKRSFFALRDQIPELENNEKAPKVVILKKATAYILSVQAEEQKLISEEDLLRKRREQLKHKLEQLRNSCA
Each line names hits and unclear results; the compound was inactive in the other large screens. The list is not random: actives were taken first. Their share in the collection is about 2.4%.

c1ccc(Cn2c(SCc3nc4ccccc4[nH]3)nc3ccccc32)cc1	none
c1ccc(Cn2c(SCCN3CCOCC3)nc3ccccc32)cc1	c-Myc SMM active
CO[C@@H]1CC(OC2CCC3(C)C(CCC45CCC(C6=CC(=O)OC6)C(C)(CCC43)C5=O)C2)O[C@H](C)[C@@H]1O[C@@H]1O[C@H](CO[C@@H]2O[C@H](CO)[C@@H](O)[C@H](O)[C@H]2O)[C@@H](O)[C@H](O)[C@H]1O (some centres undefined)	none
C[C@@H]1CCCCO[C@H](CN(C)C(=O)Nc2ccc(C(F)(F)F)cc2)[C@@H](C)CN([C@H](C)CO)C(=O)c2cc(NS(C)(=O)=O)ccc2O1	none
C[C@@H]1CCCCO[C@H](CN(C)C)[C@@H](C)CN([C@H](C)CO)C(=O)c2cc(NC(=O)Nc3ccc(C(F)(F)F)cc3)ccc2O1	none
CC1(C)CC[C@]2(C(=O)O)CC[C@]3(C)C(=CCC4[C@@]5(C)CC[C@H](O[C@@H]6O[C@H](C(=O)O)[C@@H](O[C@@H]7O[C@H](CO)[C@@H](O)[C@H](O)[C@H]7O)[C@H](O)[C@H]6O[C@@H]6O[C@H](CO)[C@@H](O)[C@H](O)[C@H]6O)C(C)(C)C5CC[C@]43C)C2C1 (some centres undefined)	NFkB SMM active, STAT3 SMM active, c-Myc SMM active
CNC[C@H]1Oc2ccc(NC(=O)C3CC3)cc2C(=O)N([C@@H](C)CO)C[C@@H]1C	none
Cc1ccc(-n2c(=O)c3c4c(sc3n3c(SCC(=O)c5ccc(F)cc5)nnc23)CCCC4)cc1	none
C=CCOC(=O)[C@H]1[C@@H]2C(=O)O[C@@H](c3ccccc3)[C@@H](c3ccccc3)N2[C@@H](c2ccc(OCCOC(=O)[C@@H]3C[C@@H]4C(=O)N[C@@H](CC(C)C)C(=O)N4[C@@H]3c3cccc(OCCO)c3)cc2)[C@]12C(=O)Nc1ccc(I)cc12	NFkB SMM active, p53 mut binder active
C[C@H]1CCCCO[C@@H](CN(C)C(=O)Nc2ccccc2)[C@@H](C)CN([C@@H](C)CO)C(=O)c2cc(NC(=O)c3ccncc3)ccc2O1	none
C[C@@H]1CN([C@@H](C)CO)C(=O)c2cc(NC(=O)c3ccncc3)ccc2O[C@@H](C)CCCCO[C@@H]1CN(C)C(=O)Nc1ccccc1	none
CC(=O)Nc1ccc(C(=O)Nc2ccc(S(=O)(=O)Nc3nccs3)cc2)cc1	none
CCOc1ccc(NC(=O)C(C)Sc2ncnc3sc(-c4ccccc4)cc23)cc1 (centres undefined)	c-Myc SMM active
CSc1ccccc1NC(=O)CN(C)S(=O)(=O)c1c(C)cc(C)cc1C	none
Nc1nc(SCC(=O)c2ccc(Cl)cc2Cl)n[nH]1	none
CCCCc1ccc(-c2csc(NC(=O)c3ccccc3[N+](=O)[O-])c2C(N)=O)cc1	none
Cn1c(SCC(=O)NC23CC4CC(CC(C4)C2)C3)nnc1-c1cccc([N+](=O)[O-])c1	none
C[C@@H]1CN([C@@H](C)CO)C(=O)c2cc(NC(=O)C3CCCCC3)ccc2O[C@@H](C)CCCCO[C@@H]1CN(C)C(=O)C1CCCCC1	NFkB SMM active, c-Myc SMM active
C[C@H]1CCCCO[C@H](CN(C)C(=O)c2ccccc2)[C@@H](C)CN([C@@H](C)CO)C(=O)c2cc(NC(=O)Nc3ccc4c(c3)OCO4)ccc2O1	p53 mut binder active
COc1cccc2oc3c(c(=O)c12)C(C(=O)O)=CC(CO)=CO3	none
C[C@@H]1CCCCO[C@@H](CN(C)C(=O)C2CCCCC2)[C@@H](C)CN([C@H](C)CO)C(=O)c2cc(NS(=O)(=O)c3cccs3)ccc2O1	NFkB SMM active, c-Myc SMM active
C/C=C(\C)C(=O)OC(C)(C)C1Cc2cc3ccc(=O)oc3cc2O1 (centres undefined)	p53 mut binder active
C[C@H]1CCCCO[C@@H](CN(C)C(=O)CCC(F)(F)F)[C@@H](C)CN([C@@H](C)CO)C(=O)c2cc(NS(=O)(=O)c3ccccc3)ccc2O1	none
Cc1c(CC(=O)O)c(=O)oc2cc(OCC(=O)O)ccc12	c-Myc SMM active
CNC(=O)C(=O)NCCc1c[nH]c2ccccc12	none
COC(=O)C1=C2CC[C@H](CO)NC(=O)N[C@H](Cc3ccccc3)C(=O)NCc3cn(nn3)C[C@@H](Cc3ccccc3)NC(=O)c3oc(c(C(=O)OC)c3C(=O)OC)CC[C@H](CO)NC(=O)N[C@H](Cc3ccccc3)C(=O)NCc3cn(nn3)C[C@@H](Cc3ccccc3)NC(=O)C(=C1C(=O)OC)O2	STAT3 SMM active
C[C@@H]1CCCCO[C@@H](CN(C)C(=O)CCC(F)(F)F)[C@H](C)CN([C@@H](C)CO)C(=O)c2cc(NS(=O)(=O)c3ccccc3)ccc2O1	NFkB SMM active, c-Myc SMM active
CN(c1ccc(OCC(=O)O)cc1)S(=O)(=O)c1ccc(F)cc1	NFkB SMM active
COC1CC(OC2C(C)OC(OC3C(C)OC(OC4C(C)OCC(OC5C(O)C(O[C@H]6CC[C@@]7(C)C(=CC[C@]8(O)C7CC(OC(=O)c7ccccc7)[C@@]7(C)[C@]8(O)CC[C@@]7(O)C(C)=O)C6)OC(CO)C5OC5OC(CO)C(O)C(O)C5O)C4OC)CC3OC)CC2OC)OC(C)C1O (some centres undefined)	NFkB SMM active, c-Myc SMM active
Cc1noc(C)c1S(=O)(=O)N(C)C[C@@H]1OCCCC[C@H](C)Oc2ccc(NC(=O)NC(C)C)cc2C(=O)N([C@H](C)CO)C[C@H]1C	NFkB SMM active, c-Myc SMM active
C[C@H]1CCCCO[C@@H](CN(C)C(=O)Nc2ccccc2)[C@@H](C)CN([C@@H](C)CO)C(=O)c2cc(NC(=O)C3CCCCC3)ccc2O1	c-Myc SMM active
COc1ccc(-c2noc(CC(=O)O)c2-c2ccc(OC)cc2)cc1	c-Myc SMM active
C/C=C(\C)C(=O)O[C@@H]1[C@@H](OC(C)=O)C2[C@@]3(C)CC[C@H](OC4CC(OC)C(OC5CC(OC)C(OC6CC(OC)C(OC7OC(C)C(OC8OC(CO)C(O)C(O)C8O)C(OC)C7O)C(C)O6)C(C)O5)C(C)O4)CC3=CC[C@@]2(O)[C@@]2(O)CC[C@H](C(C)=O)[C@@]12C (some centres undefined)	NFkB SMM active, c-Myc SMM active
CC(C)NC(=O)N(C)C[C@H]1OCCCC[C@H](C)Oc2ccc(NC(=O)c3ccncc3)cc2C(=O)N([C@@H](C)CO)C[C@H]1C	none
COc1ccc(OC)c(-c2nc(C)sc2CC(=O)O)c1	none
C=CC1(C)C=C2CCC3C(C)(C)C(O[C@@H]4O[C@@H](CO)[C@H](O)[C@H]4O)CCC3(C)C2CC1O[C@@H]1O[C@H](C)[C@H](O)[C@H](O)[C@H]1O (some centres undefined)	NFkB SMM active
Cc1ccccc1NC(=O)COc1ccc(-c2nc3sc4c(c3c(=O)[nH]2)CCCC4)cc1	none
C[C@H](CO)N1C[C@H](C)[C@@H](CN(C)S(=O)(=O)c2ccc(F)cc2)OCCCC[C@H](C)Oc2ccc(NC(=O)Nc3ccc(C(F)(F)F)cc3)cc2C1=O	NFkB SMM active
Cc1cc2nc3c(=O)[nH]c(=O)nc-3n(C)c2cc1C=O	c-Myc SMM active
C[C@H]1CCCCO[C@@H](CN(C)Cc2ccccc2)[C@@H](C)CN([C@@H](C)CO)C(=O)c2cc(NC(=O)Nc3ccc4c(c3)OCO4)ccc2O1	none
COc1ccc2nc(NCc3ccc(OC)c(OC)c3OC)sc2c1	none
C[C@H](CO)N1C[C@H](C)[C@H](CN(C)C)OCCCC[C@H](C)Oc2ccc(NC(=O)C3CCCCC3)cc2C1=O	none
C[C@@H]1CCCCO[C@@H](CN(C)C(=O)Nc2cccc3ccccc23)[C@H](C)CN([C@H](C)CO)C(=O)c2cc(N(C)C)ccc2O1	NFkB SMM active, c-Myc SMM active
